Experimental data as given in PubChem BioAssay (NCATS).
Inconclusive results are not listed. Active and inactive are the calls of the source. Unless noted, calls come from the whole dose curve; as a rule, active = well fitted curve in the direction sought with a large enough effect; inconclusive = small, poorly fitted or top-dose-only effect, or another doubt; inactive = no such curve, though single readings can be large; an effect the other way counts as inactive or inconclusive.

Assays:
[1] = target: D(1A) dopamine receptor (Homo sapiens) (UniProt P21728); experiment: HTS Assay for Allosteric Agonists of the Human D1 Dopamine Receptor: Primary Screen for Potentiators (AID 488982); conditions: HEK293 T-REx D1 inducible cells, calcium flux, kinetic fluorescence; series mostly up to 8.37 µM; note: 0% is about no effect
D(1A) dopamine receptor (Homo sapiens), sequence (P21728 whole entry, looked up): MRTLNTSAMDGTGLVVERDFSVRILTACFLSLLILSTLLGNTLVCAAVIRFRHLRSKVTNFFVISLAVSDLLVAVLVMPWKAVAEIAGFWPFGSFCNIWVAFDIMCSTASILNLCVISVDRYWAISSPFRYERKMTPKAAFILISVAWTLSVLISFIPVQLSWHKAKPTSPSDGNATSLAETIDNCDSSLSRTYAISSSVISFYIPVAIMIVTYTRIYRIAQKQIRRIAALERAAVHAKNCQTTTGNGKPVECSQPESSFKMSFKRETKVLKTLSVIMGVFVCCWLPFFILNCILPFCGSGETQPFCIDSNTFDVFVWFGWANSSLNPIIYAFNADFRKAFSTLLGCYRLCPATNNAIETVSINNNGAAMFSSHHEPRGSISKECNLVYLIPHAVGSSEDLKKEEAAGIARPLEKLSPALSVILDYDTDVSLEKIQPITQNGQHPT
How it was run: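 Calcium flux in an inducible, force-coupled HEK293 Trex D1 line (overnight at 30 C): agonist mode is the 180 s kinetic read after compound; potentiator mode is the following 180 s read after dopamine at EC20.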

[2] = target: ATPase family AAA domain-containing protein 5 (Homo sapiens) (UniProt Q96QE3); experiment: Validation screen for small molecules that inhibit ELG1-dependent DNA repair in human embryonic kidney (HEK293T) cells expressing luciferase-tagged ELG1 (AID 493107); conditions: HEK293T ELG1-luciferase level, luminescence, 5-fluorouridine co-treatment, 16 h; series mostly up to 46.1 µM;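 note: cells co-treated with the DNA-damaging agent 5-fluorouridine alongside compound; % is set by controls: 0 for no effect and ±100 for the full control effect; inhibitors lower the ELG1-luciferase luminescence signal; nearly all actives have a fitted effect of over 70% in size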
ATPase family AAA domain-containing protein 5 (Homo sapiens), sequence (Q96QE3 whole entry, looked up, the tested form may be a part): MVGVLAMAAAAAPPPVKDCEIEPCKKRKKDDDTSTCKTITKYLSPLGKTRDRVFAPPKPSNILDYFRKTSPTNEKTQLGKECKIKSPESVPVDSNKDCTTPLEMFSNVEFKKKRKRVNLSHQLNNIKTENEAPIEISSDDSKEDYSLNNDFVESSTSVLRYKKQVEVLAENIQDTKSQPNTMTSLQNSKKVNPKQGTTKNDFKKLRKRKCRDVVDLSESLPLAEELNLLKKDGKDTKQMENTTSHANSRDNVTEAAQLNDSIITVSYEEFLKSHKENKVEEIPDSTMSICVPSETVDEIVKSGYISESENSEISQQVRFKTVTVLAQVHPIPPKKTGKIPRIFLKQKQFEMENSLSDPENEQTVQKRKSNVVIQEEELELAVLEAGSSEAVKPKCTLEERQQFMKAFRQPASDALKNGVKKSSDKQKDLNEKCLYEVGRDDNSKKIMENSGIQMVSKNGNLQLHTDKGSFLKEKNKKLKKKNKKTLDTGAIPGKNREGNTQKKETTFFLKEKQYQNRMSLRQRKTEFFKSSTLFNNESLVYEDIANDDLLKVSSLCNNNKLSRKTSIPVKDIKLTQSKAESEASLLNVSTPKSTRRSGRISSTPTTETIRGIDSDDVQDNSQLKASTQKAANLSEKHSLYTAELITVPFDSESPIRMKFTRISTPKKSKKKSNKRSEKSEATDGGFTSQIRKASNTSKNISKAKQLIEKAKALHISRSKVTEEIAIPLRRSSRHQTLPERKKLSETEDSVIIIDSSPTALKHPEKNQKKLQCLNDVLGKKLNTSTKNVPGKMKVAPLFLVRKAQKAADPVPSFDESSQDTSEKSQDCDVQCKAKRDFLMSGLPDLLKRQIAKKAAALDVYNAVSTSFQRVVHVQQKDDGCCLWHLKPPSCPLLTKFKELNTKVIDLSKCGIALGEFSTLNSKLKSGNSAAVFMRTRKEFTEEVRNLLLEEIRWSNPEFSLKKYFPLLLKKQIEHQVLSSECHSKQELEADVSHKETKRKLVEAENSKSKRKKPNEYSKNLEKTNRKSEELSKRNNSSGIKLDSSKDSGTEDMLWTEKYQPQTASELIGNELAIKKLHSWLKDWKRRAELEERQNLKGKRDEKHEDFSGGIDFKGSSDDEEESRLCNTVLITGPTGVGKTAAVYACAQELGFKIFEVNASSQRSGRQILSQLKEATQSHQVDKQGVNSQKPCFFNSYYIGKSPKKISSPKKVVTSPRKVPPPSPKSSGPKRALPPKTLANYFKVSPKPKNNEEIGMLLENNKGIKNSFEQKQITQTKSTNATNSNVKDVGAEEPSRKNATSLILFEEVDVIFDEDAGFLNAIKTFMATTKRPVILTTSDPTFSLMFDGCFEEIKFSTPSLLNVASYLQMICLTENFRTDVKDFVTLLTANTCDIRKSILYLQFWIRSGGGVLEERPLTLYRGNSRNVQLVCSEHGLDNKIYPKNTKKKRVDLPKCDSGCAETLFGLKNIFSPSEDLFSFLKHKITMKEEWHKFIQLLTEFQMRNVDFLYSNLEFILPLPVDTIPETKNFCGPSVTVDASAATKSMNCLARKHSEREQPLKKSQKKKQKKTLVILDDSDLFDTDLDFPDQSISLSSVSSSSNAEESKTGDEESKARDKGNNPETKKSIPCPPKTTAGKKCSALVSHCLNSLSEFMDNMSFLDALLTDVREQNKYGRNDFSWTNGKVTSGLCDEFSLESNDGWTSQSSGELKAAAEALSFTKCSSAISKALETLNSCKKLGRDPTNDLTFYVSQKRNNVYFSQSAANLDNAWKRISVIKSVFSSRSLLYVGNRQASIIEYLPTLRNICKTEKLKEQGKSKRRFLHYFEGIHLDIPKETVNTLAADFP
How it was run: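 HEK293T cells expressing luciferase-tagged ELG1, 2,000 per well, treated with 5-fluorouridine plus compound for 16 h at 37 C. ONE-Glo luminescence after 30 min at room temperature reports ELG1 reporter level.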

[3] = Nrf2 qHTS screen for inhibitors: Validation (AID 493153; active = well fitted inhibition curve with a large enough effect in the main read-out, with a control signal flat, not every such curve was filed as active); conditions: A549 ARE-Fluc reporter, 18-24 h; Potency: luciferase luminescence; viability change: measured here: cytotoxicity max response; luciferase luminescence, at 46.1 µM (top of the series)
How it was run: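 A549 cells carrying ARE-firefly luciferase reporter, 5000 cells/well in 5% FBS OPTI-MEM, treated with compound over a concentration series for 18-24 h at 37 C. Luciferase luminescence gave Nrf2 activity; CellTiter-Fluor fluorescence gave viability.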

[4] = qHTS for Inhibitors of Cell Surface uPA Generation: Validation Assay (AID 493164); conditions: mouse cells, plasminogen activation; series mostly up to 38.3 µM; note: 0% is about no effect
How it was run: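 RAW 264.7 cells (4000/well) were plated overnight, then exposed for 18 h at 37 C, 5% CO2 to compounds in a 7-point 1:5 titration (2.45 nM–38.3 uM final). Intracellular ATP was read by ATP-Lite luminescence.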

[5] = target: Galactokinase (Homo sapiens) (UniProt P51570); experiment: qHTS Validation Assay for Inhibitors of Human Galactokinase (GALK) (AID 493189); conditions: purified human GALK enzyme activity, qHTS 7-point titration; series mostly up to 57.5 µM; note: 0% is about no effect
How it was run: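 Luminescence from leftover ATP (Kinase-Glo Plus, 10 min) served as read-out after a 1 h room-temperature reaction of 5 nM GALK, 100 uM galactose and 35 uM ATP at pH8.0.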

[6] = Validation screen for small molecules that induce DNA re-replication in SW480 colon adenocarcinoma cells (AID 504364); conditions: DNA re-replication phenotype (high-content imaging); series mostly up to 46.1 µM; note: 0% is about no effect
How it was run: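 SW480 cells (250/well) exposed 48 h at 37 C, 5% CO2, then Hoechst-stained 40 min. Nuclear DNA content imaged by fluorescence scanning (405 nm excitation, 500-530 nm emission); re-replication scored as increased nuclei with elevated intensity.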

[7] = target: Peptidyl-prolyl cis-trans isomerase NIMA-interacting 1 (Homo sapiens) (UniProt Q13526); experiment: qHTS Validation Assay to Find Inhibitors of Pin1 (AID 504536; active = well fitted inhibition curve with a large enough effect in the polarisation, with a control signal flat, not every such curve was filed as active; the % refers to the polarisation;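 note: 0% = full Pin1 enzyme wells and -100% = no-enzyme wells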); conditions: Pin1 fluorescence polarization peptide binding assay; series mostly up to 57.5 µM
Peptidyl-prolyl cis-trans isomerase NIMA-interacting 1 (Homo sapiens), sequence (Q13526 whole entry, looked up): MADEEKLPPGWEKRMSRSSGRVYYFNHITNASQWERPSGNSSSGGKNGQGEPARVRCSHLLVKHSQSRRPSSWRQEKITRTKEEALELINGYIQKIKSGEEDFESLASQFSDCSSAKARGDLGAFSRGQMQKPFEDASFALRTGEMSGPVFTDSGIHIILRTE
How it was run: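 Fluorescence polarization competition: compounds (titration) displace HiFluor-488-labeled Pin1-1b peptide from Pin1 (0.3 uM final) in pH 7.5 HEPES buffer with DTT, 10 min at room temperature; %Activity normalized to no-enzyme wells, curves fitted.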

[8] = target: Phosphoglycerate kinase, glycosomal (Trypanosoma brucei brucei) (UniProt P07378); experiment: qHTS Validation Assay to Find Inhibitors of Phosphoglycerate Kinase (AID 504547); conditions: enzymatic PGK inhibition, coupled luminescence read-out; series mostly up to 57.5 µM;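 note: control wells lack PGK and mark full inhibition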
Phosphoglycerate kinase, glycosomal (Trypanosoma brucei brucei), sequence (P07378 whole entry, looked up): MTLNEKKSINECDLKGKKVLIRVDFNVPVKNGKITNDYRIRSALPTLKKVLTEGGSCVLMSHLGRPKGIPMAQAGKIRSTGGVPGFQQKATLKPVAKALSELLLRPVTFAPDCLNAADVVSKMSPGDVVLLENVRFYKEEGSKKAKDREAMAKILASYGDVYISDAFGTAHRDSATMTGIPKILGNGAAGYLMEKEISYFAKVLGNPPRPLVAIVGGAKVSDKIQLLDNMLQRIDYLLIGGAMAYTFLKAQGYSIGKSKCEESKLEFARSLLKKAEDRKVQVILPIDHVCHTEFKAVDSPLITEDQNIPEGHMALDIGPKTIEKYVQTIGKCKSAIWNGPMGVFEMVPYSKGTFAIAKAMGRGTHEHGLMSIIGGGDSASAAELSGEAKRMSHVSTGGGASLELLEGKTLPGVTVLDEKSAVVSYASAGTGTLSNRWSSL
How it was run: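 Inhibition of the enzyme is judged by a Kinase-Glo Plus luminescent signal following a one-hour incubation at room temperature. Because 1,3-BPG is unstable, it is made in situ by GAPDH at 100nM final; no-PGK wells define the baseline.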

[9] = target: phosphoglycerate mutase (Leishmania major) (UniProt Q4Q090); experiment: qHTS Validation Assay to Find Inhibitors of Phosphoglycerate Mutase (AID 504548); conditions: biochemical enzyme activity; series mostly up to 57.5 µM;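 note: end-point luminescence from Kinase-GloPlus after the PGAM reaction; % is set by controls: 0 for no effect and ±100 for the full control effect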
phosphoglycerate mutase (Leishmania major), sequence (Q4Q090 1-553): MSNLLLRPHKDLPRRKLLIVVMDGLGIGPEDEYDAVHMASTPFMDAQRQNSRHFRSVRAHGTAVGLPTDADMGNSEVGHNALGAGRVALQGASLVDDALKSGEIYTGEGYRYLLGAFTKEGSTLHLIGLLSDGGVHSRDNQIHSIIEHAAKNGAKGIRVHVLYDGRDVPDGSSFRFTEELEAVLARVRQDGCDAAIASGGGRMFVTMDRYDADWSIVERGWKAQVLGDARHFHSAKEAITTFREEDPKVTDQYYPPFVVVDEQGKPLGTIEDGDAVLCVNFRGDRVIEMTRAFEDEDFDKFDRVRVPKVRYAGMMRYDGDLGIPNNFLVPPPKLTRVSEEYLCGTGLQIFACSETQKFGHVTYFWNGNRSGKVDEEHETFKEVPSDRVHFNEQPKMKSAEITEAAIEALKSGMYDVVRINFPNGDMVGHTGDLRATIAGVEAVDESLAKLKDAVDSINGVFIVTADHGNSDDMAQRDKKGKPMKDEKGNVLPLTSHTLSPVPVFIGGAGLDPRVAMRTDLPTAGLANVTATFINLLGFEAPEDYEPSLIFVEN
How it was run: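 L. major PGAM (1.25nM final) was added to substrate buffer and pinned compound, incubated 45 minutes at room temperature, then Kinase-GloPlus added; luminescence read after 10 minutes. Buffer: 100 mM TEA pH 7.6, 5 mM MgCl2, 0.01% Tween-20.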

[10] = target: Ubiquitin carboxyl-terminal hydrolase 1 (Homo sapiens) (UniProt O94782); experiment: Inhibitors of USP1/UAF1: Pilot qHTS (AID 504865); conditions: purified USP1/UAF1, Ub-rhodamine cleavage fluorescence; series mostly up to 114 µM;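 note: rhodamine fluorescence freed from ubiquitin-rhodamine substrate followed over time; top concentration of the series differs between compounds; % is set by controls: 0 for no effect and ±100 for the full control effect; nearly all actives have a fitted effect of over 35% in size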
Ubiquitin carboxyl-terminal hydrolase 1 (Homo sapiens), sequence (O94782 whole entry, looked up): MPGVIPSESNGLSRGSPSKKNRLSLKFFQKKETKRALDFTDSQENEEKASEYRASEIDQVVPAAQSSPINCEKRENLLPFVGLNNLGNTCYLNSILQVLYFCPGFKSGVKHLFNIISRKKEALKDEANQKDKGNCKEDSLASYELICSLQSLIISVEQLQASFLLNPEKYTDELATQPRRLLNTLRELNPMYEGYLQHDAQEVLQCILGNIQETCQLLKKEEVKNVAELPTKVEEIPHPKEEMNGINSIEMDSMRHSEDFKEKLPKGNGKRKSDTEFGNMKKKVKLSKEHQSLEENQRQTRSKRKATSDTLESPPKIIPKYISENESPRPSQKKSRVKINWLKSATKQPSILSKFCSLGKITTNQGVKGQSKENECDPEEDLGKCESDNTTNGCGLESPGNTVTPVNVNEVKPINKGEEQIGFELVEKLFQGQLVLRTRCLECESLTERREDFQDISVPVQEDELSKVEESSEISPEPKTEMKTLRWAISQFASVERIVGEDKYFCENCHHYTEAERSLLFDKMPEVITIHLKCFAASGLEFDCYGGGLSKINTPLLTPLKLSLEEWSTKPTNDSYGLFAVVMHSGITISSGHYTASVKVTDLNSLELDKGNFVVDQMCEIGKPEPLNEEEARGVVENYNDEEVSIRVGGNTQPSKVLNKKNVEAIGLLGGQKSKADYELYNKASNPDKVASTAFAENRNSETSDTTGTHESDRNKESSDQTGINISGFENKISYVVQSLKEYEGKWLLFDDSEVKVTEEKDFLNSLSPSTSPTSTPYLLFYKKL
How it was run: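 1nM USP1/UAF1 + cpd, 15 min RT; start w/ Ub-Rho 150nM final; kinetic FL 480/540 nm, 6 reads q60 s. Buffer 50mM HEPES pH 7.8, 0.5mM EDTA, 1mM TCEP, 0.01% Tween-20, 0.1 mg/ml BSA.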

[11] = qHTS for Inhibitors of ATXN expression: Validation of Cytotoxic Assay (AID 588349); conditions: cytotoxicity counter-screen for ATXN expression inhibitors, cell viability; series mostly up to 57.1 µM; note: % is set by controls: 0 for no effect and ±100 for the full control effect
How it was run: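 HEK293 cells treated with titrated compound for 72 hr at 37 degrees C; viability read as intracellular ATP by CellTiter Glo luminescence.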

[12] = Validation screen for small molecules that induce genotoxicity in human embryonic kidney (HEK293T) cells expressing luciferase-tagged ELG1 (AID 493106); conditions: luminescence; series mostly up to 46.1 µM; note: 0% is about no effect
How it was run: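 HEK293T cells expressing luciferase-tagged ELG1, 2,000 cells/well, exposed to compound 16 hr at 37 °C, 5% CO2. Luciferase read after ONE-Glo, 30 min at room temperature; increased signal indicates genetic stress.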

[13] = target: Thyrotropin-releasing hormone receptor (Homo sapiens) (UniProt P34981); experiment: qHTS for Small Molecule Agonists and Allosteric Enhancers of Human TRH Receptor: Validation Screen for Agonists (AID 493127;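 active = calcium activation more than 3 SD above the typical response in the agonist read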; note: 0% is about no effect); conditions: TRH receptor agonist cell assay; at 2 µM; stronger effect = higher value
Thyrotropin-releasing hormone receptor (Homo sapiens), sequence (P34981 whole entry, looked up): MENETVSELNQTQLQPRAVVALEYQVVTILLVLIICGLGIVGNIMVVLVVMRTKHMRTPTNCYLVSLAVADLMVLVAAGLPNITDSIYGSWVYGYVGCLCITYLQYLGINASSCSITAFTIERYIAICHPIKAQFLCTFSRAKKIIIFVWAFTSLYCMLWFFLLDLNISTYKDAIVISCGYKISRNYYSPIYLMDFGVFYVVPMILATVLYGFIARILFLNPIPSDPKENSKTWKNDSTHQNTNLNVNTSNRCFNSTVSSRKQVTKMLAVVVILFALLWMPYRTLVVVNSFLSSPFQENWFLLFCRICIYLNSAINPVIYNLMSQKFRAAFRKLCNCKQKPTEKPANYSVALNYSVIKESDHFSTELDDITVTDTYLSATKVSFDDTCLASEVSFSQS
How it was run: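 TRHR cells loaded with fluo-8 calcium dye; FDSS kinetic fluorescence (Ex 480/Em 530) read at 1 s/cycle after 23 nL compound addition. Agonist-mode calcium response recorded before the 10 nM TRH (EC20) addition.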

[14] = qHTS for Inhibitors of ATXN expression: Validation (AID 588378); conditions: cell-based ATXN2 expression reporter assay, luminescence; series mostly up to 57.1 µM; note: % is set by controls: 0 for no effect and ±100 for the full control effect; nearly all actives have a fitted effect of over 75% in size
How it was run: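 Cells: HEK293-ATXN2-FFLuc, phenol-red free DMEM, 2 h attachment. Compound pin-transfer, 24 h, 37 degrees C, 5% CO2. CellTiter-Fluor 30 min, Ex405/Em525; Bright-Glo 5 min, luminescence 2 s exposure.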

[15] = target: DNA dC->dU-editing enzyme APOBEC-3G (Homo sapiens) (UniProt Q9HC16); experiment: qHTS for inhibitors of Vif-A3G interactions: Validation (AID 588379); conditions: Vif-A3G protein interaction assay; series mostly up to 46.1 µM; note: 0% is about no effect
DNA dC->dU-editing enzyme APOBEC-3G (Homo sapiens), sequence (Q9HC16 whole entry, looked up): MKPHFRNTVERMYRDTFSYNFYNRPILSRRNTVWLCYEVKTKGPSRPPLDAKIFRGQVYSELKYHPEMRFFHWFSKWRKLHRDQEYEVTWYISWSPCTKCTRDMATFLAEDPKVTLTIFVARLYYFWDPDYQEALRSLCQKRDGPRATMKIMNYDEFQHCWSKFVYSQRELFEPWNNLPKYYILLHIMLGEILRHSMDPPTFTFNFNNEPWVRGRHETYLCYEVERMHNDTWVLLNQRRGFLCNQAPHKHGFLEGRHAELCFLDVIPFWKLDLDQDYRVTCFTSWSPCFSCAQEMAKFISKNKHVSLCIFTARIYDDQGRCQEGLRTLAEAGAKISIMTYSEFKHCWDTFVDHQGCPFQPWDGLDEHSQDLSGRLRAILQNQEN
How it was run: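 HeLa cells stably expressing Vif and A3G-eYFP, 700 cells/well, incubated overnight at 37 deg C, then exposed to compound overnight at 37 deg C. Inhibition of Vif-mediated degradation read as increased yellow fluorescence (Ex 488/Em 500-530) by laser-scanning cytometry.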

[16] = target: ATP-dependent 6-phosphofructokinase (Trypanosoma brucei brucei) (UniProt O15648); experiment: qHTS Assay to Find Inhibitors of T. brucei phosphofructokinase: hit validation (AID 492961);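 note: luminescence reports ADP formed as PFK phosphorylates fructose-6-phosphate with ATP; % is set by controls: 0 for no effect and ±100 for the full control effect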; conditions: T. brucei PFK, ADP-Glo luminescence; series mostly up to 51.4 µM
How it was run: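 Measures ADP output of PFK (1.25 nM) at 0.1 mM ATP, 0.5 mM F6P, pH 8.0 TEA buffer with 5 mM MgCl2. No-enzyme wells define full inhibition; uninhibited enzyme wells define zero.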

COCCCC/C(=N\OCCN)c1ccc(C(F)(F)F)cc1
inactive: Potency [1] | Potency [2] | Potency [3] | outcome [4] | outcome [5] | outcome [6] | outcome [7] | outcome [8] | outcome [9] | Potency [10] | Potency [11]
9.56%: viability change [3]

CCN(Cc1ccncc1)C(=O)C(CO)c1ccccc1 (stereo not drawn)
-1.19%: viability change [3]
inactive: Potency [1] | Potency [12] | Potency [2] | activation [13] 0.375% | Potency [3] | outcome [4] | outcome [5] | outcome [6] | outcome [7] | outcome [8] | Potency [10] | Potency [11] | Potency [14]

NC(Cc1ccc(Cl)cc1)C(=O)O (stereo not drawn)
-1.14%: viability change [3]
inactive: Potency [1] | Potency [2] | activation [13] 0.75% | Potency [3] | outcome [4] | outcome [5] | outcome [6] | outcome [7] | outcome [8] | Potency [10] | Potency [11] | Potency [14]

CNCCC(Oc1ccccc1OC)c1ccccc1 (stereo not drawn)
inactive: Potency [1] | Potency [2] | activation [13] 2.38% | Potency [3] | outcome [4] | outcome [5] | outcome [6] | outcome [7] | outcome [8] | outcome [9] | Potency [10] | Potency [11]
4.36%: viability change [3]

CN1C(=O)CC[C@H]1c1cccnc1
0.268%: viability change [3]
inactive: Potency [1] | Potency [3] | outcome [7] | outcome [8] | outcome [9] | Potency [10] | Potency [14]

CN(C)CC/C=C1\c2ccccc2COc2ccccc21
inactive: Potency [1] | Potency [12] | Potency [2] | activation [13] 2.94% | Potency [3] | outcome [4] | outcome [5] | outcome [6] | outcome [7] | outcome [8] | outcome [9] | Potency [10] | Potency [11] | outcome [15]
10.6%: viability change [3]

CCCCNc1c(C(=O)OCC)c(C)nc2c1cnn2CC
2.43%: viability change [3]
inactive: Potency [1] | Potency [12] | Potency [3] | outcome [4] | outcome [5] | outcome [6] | outcome [7] | outcome [8] | Potency [10] | Potency [11] | Potency [14] | outcome [15]

CCCCCCCC/C=C\CCCCCCCC(=O)NCc1ccc(O)c(OC)c1
inactive: outcome [16] | Potency [2] | Potency [3] | outcome [7] | outcome [8] | Potency [11] | Potency [14] | outcome [15]
-10.2%: viability change [3]

c1cnc(N2CCN(Cc3ccc4c(c3)OCO4)CC2)nc1
inactive: Potency [1] | Potency [2] | activation [13] -3.31% | Potency [3] | outcome [4] | outcome [5] | outcome [6] | outcome [8] | outcome [9] | Potency [10] | Potency [14] | outcome [15]
2.39%: viability change [3]

Brc1c(NC2=NCCN2)ccc2nccnc12
-1.27%: viability change [3]
inactive: Potency [1] | Potency [12] | Potency [2] | Potency [3] | outcome [4] | outcome [5] | outcome [6] | outcome [7] | outcome [8] | outcome [9] | Potency [10] | Potency [14] | outcome [15]

Nc1c2c(nc3ccccc13)CCCC2O (stereo not drawn)
inactive: Potency [1] | Potency [12] | Potency [2] | activation [13] 1.62% | Potency [3] | outcome [4] | outcome [5] | outcome [6] | outcome [7] | outcome [9] | Potency [10] | Potency [11] | Potency [14]
6.52%: viability change [3]
